Laboratory results from PubChem BioAssay (EPA / NIEHS).
Results filed as inconclusive are left out. Active and inactive are the calls of the source. Rule for the calls, unless noted: active = hit-call score of the fitted dose curve at least 0.9, where 1 is the maximum; inactive = score below 0.9.

Legend:
[1] = ATG_CRE_CIS: Attagene CIS-FACTORIAL HepG2 Assay for human cAMP Responsive Element (CRE) binding protein 3 (AID 2282926); conditions: HepG2 CRE cis-reporter, Attagene multiplexed mRNA; actives raise or lower the signal
How it was run: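 Capillary electrophoresis of 6-FAM-labelled, HpaI-digested PCR products quantified reporter transcripts. These came from HepG2 transiently transfected with cis-element reporters and exposed to test chemicals for 24 hours, with DMSO defining baseline activity.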

[2] = target: Hepatocyte nuclear factor 3-beta (Homo sapiens) (UniProt Q9Y261); assay: ATG_FoxA2_CIS: Attagene CIS-FACTORIAL HepG2 Assay for human Forkhead box A2 (FOXA2) (AID 2282942); conditions: HepG2 cis-reporter transcription factor activity, 24 h; actives raise or lower the signal
Hepatocyte nuclear factor 3-beta (Homo sapiens), sequence (Q9Y261 whole entry, looked up): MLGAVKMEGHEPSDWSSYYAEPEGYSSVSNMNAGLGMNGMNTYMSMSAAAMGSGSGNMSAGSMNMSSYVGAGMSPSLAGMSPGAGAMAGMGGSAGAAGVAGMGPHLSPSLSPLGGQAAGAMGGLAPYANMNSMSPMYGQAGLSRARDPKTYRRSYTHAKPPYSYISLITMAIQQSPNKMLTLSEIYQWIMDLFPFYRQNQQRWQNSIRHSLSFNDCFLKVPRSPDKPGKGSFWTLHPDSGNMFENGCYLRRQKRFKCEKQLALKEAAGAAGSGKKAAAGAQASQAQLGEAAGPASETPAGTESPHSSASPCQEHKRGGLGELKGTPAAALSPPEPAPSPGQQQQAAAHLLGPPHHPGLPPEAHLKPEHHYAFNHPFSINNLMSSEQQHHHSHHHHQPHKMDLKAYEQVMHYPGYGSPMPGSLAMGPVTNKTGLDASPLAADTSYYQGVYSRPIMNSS
How it was run: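 Endogenous transcription factor activity was read in HepG2 cells carrying transiently transfected cis-promoter reporter units. After 24 h dosing, reporter mRNA was quantified by RT-PCR and capillary electrophoresis, and values fitted bidirectionally versus DMSO.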

[3] = target: Hypoxia-inducible factor 1-alpha (Homo sapiens) (UniProt Q16665); assay: ATG_HIF1a_CIS: Attagene CIS-FACTORIAL HepG2 Assay for human Hypoxia Inducible Factor 1 (HIF1A) (AID 2282951); conditions: HepG2 Attagene cis-factorial HIF1a reporter transcription; actives raise or lower the signal
Hypoxia-inducible factor 1-alpha (Homo sapiens), sequence (Q16665 whole entry, looked up): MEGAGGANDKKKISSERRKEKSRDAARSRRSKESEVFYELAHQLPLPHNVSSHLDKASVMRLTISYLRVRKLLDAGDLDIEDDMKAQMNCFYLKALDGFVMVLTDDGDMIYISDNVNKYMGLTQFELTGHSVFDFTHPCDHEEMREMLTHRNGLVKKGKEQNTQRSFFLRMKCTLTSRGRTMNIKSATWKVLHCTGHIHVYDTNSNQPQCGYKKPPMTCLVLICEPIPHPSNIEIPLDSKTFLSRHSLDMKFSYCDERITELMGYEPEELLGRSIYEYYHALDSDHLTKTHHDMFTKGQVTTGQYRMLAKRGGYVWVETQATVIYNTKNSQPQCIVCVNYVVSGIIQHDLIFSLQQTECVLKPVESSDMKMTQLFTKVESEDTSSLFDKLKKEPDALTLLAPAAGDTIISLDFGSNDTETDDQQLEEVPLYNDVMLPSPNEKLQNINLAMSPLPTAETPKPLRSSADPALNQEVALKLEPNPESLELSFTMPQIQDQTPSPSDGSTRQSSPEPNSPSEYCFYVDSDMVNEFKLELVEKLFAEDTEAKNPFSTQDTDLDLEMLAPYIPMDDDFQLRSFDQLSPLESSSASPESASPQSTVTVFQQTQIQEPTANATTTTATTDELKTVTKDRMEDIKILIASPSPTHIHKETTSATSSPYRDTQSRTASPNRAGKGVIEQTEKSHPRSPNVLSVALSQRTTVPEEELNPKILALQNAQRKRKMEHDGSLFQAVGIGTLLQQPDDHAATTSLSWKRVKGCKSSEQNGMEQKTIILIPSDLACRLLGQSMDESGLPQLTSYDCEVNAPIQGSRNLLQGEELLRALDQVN
How it was run: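 Measures endogenous transcription-factor activity through cis-regulated reporter mRNA in HepG2. Cells dosed 24 h; transcripts quantified by RT-PCR with 6-FAM-labelled products separated by capillary electrophoresis; DMSO serves as negative control.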

[4] = target: Hepatocyte nuclear factor 6 (Homo sapiens) (UniProt Q9UBC0); assay: ATG_HNF6_CIS: Attagene CIS-FACTORIAL HepG2 Assay for human Hepatocyte Nuclear Factor 6 (HNF6) (AID 2282952); conditions: HepG2 Attagene cis-factorial HNF6 reporter transcription; actives raise or lower the signal
Hepatocyte nuclear factor 6 (Homo sapiens), sequence (Q9UBC0 whole entry, looked up): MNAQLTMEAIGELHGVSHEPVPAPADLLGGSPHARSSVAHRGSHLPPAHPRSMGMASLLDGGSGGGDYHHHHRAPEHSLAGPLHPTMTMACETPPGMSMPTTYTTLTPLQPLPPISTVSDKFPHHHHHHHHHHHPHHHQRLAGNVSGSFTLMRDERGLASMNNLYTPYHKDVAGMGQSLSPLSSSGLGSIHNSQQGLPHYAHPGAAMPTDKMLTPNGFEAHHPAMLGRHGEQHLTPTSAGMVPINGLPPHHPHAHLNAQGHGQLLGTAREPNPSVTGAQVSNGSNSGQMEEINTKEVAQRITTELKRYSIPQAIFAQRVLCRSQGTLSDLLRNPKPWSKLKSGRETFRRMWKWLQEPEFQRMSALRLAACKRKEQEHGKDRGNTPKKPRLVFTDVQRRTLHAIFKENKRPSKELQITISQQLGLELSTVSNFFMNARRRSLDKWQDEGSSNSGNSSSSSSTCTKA
How it was run: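 Activity values derive from bidirectional fitting against DMSO of reporter mRNA levels, measured by capillary electrophoresis of labelled RT-PCR products from HepG2 cells exposed 24 h.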

[5] = target: Heat shock factor protein 1 (Homo sapiens) (UniProt Q00613); assay: ATG_HSE_CIS: Attagene CIS-FACTORIAL HepG2 Assay for human Heat Shock Transcription Factor 1 (HSE) (AID 2282953); conditions: HepG2 HSE cis-reporter, Attagene RNA transcription; actives raise or lower the signal
Heat shock factor protein 1 (Homo sapiens), sequence (Q00613 whole entry, looked up, the tested form may be a part): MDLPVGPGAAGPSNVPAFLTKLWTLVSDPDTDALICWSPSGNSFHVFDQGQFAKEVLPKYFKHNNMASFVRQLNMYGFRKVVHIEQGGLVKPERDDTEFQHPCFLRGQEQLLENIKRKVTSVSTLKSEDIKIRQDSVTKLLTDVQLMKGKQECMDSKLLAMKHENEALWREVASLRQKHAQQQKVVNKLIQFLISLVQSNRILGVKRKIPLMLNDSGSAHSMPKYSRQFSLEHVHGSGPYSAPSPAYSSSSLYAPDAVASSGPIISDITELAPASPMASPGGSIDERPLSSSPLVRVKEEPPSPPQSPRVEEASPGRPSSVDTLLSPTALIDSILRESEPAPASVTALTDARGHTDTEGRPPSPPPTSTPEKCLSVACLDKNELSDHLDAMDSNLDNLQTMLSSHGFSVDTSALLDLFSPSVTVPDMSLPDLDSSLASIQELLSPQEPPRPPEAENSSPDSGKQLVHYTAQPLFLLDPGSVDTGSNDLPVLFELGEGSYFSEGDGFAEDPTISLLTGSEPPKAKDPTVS
How it was run: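 Read-out: fluorescence of reporter-specific RT-PCR fragments separated by capillary electrophoresis. HepG2 carrying transfected cis-element reporter units; 24 h dosing; activity fitted in both directions relative to DMSO baseline.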

[6] = ATG_RORE_CIS: Attagene CIS-FACTORIAL HepG2 Assay for human RAR-related Orphan Receptor Element (RORE) (AID 2282959); conditions: HepG2 Attagene cis-factorial RORE reporter, mRNA; actives raise or lower the signal
How it was run: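 Cells were HepG2 carrying transfected cis-regulated reporter constructs, dosed for 24 hours. Total RNA was reverse-transcribed and reporter cDNA amplified, fluorescently labeled and sized by capillary electrophoresis. Activity was fitted bidirectionally relative to DMSO.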

[7] = ATG_TGFb_CIS: Attagene CIS-FACTORIAL HepG2 Assay for human Transforming Growth Factor (TGF) (AID 2282967); conditions: HepG2 Attagene CIS TGFb reporter, mRNA transcription; actives raise or lower the signal
How it was run: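 Readout: fluorescently labeled reporter cDNA fragments resolved by capillary electrophoresis after RT-PCR. Transfected HepG2 cells dosed for 24 h; endogenous TF activity at TGFB1-linked cis element; gain or loss fitted relative to DMSO.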

[8] = target: X-box-binding protein 1 (Homo sapiens) (UniProt P17861); assay: ATG_Xbp1_CIS: Attagene CIS-FACTORIAL HepG2 Assay for human X-box Binding Protein 1 (XBP1) (AID 2282972); conditions: HepG2 XBP1 cis-element reporter, Attagene multiplex; actives raise or lower the signal
X-box-binding protein 1 (Homo sapiens), sequence (P17861 whole entry, looked up): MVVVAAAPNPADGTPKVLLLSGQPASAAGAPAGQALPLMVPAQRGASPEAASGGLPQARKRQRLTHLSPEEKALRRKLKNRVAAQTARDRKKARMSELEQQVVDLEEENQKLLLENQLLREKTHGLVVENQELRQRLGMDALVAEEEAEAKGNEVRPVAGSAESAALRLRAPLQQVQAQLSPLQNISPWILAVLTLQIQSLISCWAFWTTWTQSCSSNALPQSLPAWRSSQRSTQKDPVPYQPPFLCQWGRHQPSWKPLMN
How it was run: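 Human hepatoma HepG2, cis-element reporter system, 24 h treatment; mRNA quantified by RT-PCR/CE fluorescence; fit relative to DMSO.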

[9] = ATG_M_32_TRANS: Attagene TRANS-FACTORIAL HepG2 Assay for M32 Transcription Factor (Internal Marker) (AID 2282984; active = hit-call score of the fitted dose curve at least 0.9, where 1 is the maximum;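 note: transcript level of a background control reporter unit measured by RT-PCR and capillary electrophoresis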); conditions: HepG2 Attagene TRANS M32 internal marker reporter
How it was run: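 After 24 h dosing of transfected HepG2 cells, total RNA was reverse-transcribed, reporter sequences PCR-amplified, 6-FAM labelled by primer extension and HpaI-digested before capillary electrophoresis. Signal increase over DMSO was fitted.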

[10] = target: Transcriptional activator Myb (Homo sapiens) (UniProt P10242); assay: ATG_Myb_CIS: Attagene CIS-FACTORIAL HepG2 Assay for human Myeloblastosis (Myb) Proto-Oncogene Transcription Factor (AID 2282986); conditions: HepG2 Attagene CIS-FACTORIAL Myb reporter transcription; actives raise or lower the signal
Transcriptional activator Myb (Homo sapiens), sequence (P10242 whole entry, looked up): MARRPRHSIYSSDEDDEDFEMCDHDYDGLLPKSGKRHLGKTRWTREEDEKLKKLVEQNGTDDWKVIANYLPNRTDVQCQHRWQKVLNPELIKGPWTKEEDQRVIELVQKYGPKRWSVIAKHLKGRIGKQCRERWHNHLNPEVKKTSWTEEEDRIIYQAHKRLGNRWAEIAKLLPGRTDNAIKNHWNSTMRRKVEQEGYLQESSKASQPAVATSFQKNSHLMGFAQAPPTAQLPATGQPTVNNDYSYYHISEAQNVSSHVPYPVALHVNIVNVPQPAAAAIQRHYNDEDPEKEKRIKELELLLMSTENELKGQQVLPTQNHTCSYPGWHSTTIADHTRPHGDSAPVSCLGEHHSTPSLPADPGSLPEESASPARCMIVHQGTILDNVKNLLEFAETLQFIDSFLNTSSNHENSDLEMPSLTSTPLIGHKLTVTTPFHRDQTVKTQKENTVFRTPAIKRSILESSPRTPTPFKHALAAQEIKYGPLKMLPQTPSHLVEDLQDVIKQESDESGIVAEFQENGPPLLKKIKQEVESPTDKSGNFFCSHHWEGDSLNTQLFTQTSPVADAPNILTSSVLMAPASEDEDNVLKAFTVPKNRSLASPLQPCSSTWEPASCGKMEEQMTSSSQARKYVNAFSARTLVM
How it was run: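 Steps: transfect HepG2 with cis-regulated reporter units; dose with chemical for 24 h; isolate RNA, reverse-transcribe, PCR-amplify and FAM-label reporter sequences; digest with HpaI; resolve by capillary electrophoresis. Activity fitted in both directions relative to DMSO.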

[11] = target: Nuclear respiratory factor 1 (Homo sapiens) (UniProt Q16656); assay: ATG_NRF1_CIS: Attagene CIS-FACTORIAL HepG2 Assay for human Nuclear Respiratory Factor 1 (NRF1) Orphan Gene (AID 2282987); conditions: HepG2 NRF1 cis-element reporter, Attagene multiplex; actives raise or lower the signal
Nuclear respiratory factor 1 (Homo sapiens), sequence (Q16656 whole entry, looked up, the tested form may be a part): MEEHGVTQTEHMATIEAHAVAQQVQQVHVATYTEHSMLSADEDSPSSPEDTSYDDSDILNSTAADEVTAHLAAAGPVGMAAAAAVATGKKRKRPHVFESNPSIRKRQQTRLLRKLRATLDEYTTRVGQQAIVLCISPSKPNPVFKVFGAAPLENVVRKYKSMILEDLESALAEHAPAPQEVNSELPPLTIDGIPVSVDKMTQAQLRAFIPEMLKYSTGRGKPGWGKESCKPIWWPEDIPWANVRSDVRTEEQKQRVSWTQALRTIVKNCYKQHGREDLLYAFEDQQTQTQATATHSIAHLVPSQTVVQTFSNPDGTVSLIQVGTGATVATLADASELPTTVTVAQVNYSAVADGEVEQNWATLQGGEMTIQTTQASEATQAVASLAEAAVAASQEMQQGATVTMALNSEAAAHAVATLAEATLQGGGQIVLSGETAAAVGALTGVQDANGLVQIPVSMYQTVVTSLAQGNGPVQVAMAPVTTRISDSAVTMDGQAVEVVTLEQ
How it was run: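 Fluorescence intensity of labelled reporter cDNA fragments, resolved by capillary electrophoresis, served as readout for NRF1 cis-element activity. Transiently transfected HepG2 cells were dosed for 24 hours; activity in either direction was fitted against DMSO negative control.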

[12] = ATG_NFI_CIS: Attagene CIS-FACTORIAL HepG2 Assay for human Nuclear Factor I (NFI) (AID 2282989); conditions: HepG2 cis-regulatory reporter, NFI response element transcription; actives raise or lower the signal
How it was run: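 Read-out: reporter mRNA via RT-PCR plus capillary electrophoresis with fluorescence detection. Transiently transfected HepG2 (endogenous TF activity on cis promoters), 24 h compound exposure; gain or loss of signal fitted against DMSO.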

[13] = target: Myc proto-oncogene protein (Homo sapiens) (UniProt P01106); assay: ATG_Myc_CIS: Attagene CIS-FACTORIAL HepG2 Assay for human Myelocytomatosis (Myc) Proto-Oncogene Transcription Factor (AID 2282990); conditions: HepG2, Attagene cis-reporter transcription factor activity; actives raise or lower the signal
Myc proto-oncogene protein (Homo sapiens), sequence (P01106 whole entry, looked up): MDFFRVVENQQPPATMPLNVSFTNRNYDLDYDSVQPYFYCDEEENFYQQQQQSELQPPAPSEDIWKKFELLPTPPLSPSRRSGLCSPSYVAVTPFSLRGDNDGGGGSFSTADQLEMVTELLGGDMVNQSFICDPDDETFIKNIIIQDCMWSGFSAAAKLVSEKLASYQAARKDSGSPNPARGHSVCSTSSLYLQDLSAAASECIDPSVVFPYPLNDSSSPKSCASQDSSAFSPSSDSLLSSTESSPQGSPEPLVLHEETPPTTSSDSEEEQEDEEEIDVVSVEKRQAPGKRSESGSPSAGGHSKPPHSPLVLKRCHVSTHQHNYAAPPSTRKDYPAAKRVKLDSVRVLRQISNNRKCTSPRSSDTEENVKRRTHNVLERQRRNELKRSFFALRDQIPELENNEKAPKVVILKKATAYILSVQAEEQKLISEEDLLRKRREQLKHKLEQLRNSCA
How it was run: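 HepG2 cells transiently transfected with multiple cis-promoter-driven reporter transcription units, so endogenous TF activity is read. After 24 h compound exposure, reporter mRNA was quantified by RT-PCR, 6-FAM labelling, HpaI digestion and capillary electrophoresis; bidirectional fit versus DMSO.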

[14] = ATG_NF_kB_CIS: Attagene CIS-FACTORIAL HepG2 Assay for human Nuclear Factor Kappa B (NF-kB) (AID 2282991); conditions: HepG2 Attagene cis-factorial NF-kB reporter mRNA; actives raise or lower the signal
How it was run: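 Endogenous transcription factor activity in HepG2 was captured via cis-regulated reporter constructs; after 24 h dosing, reporter mRNA was reverse-transcribed, amplified, fluorescently labelled and sized by capillary electrophoresis, with activity fitted bidirectionally relative to DMSO.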

[15] = ATG_NRF2_ARE_CIS: Attagene CIS-FACTORIAL HepG2 Assay for human Nuclear Factor Erythroid 2 Related Factor 2 (NFR2) response to Antioxidant Response Elements (ARE) (AID 2282992); conditions: HepG2 Attagene ARE/NRF2 reporter, transcription factor activity; actives raise or lower the signal
How it was run: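 Fluorescence intensity of reporter-specific cDNA fragments, separated by capillary electrophoresis, reflects mRNA induction in transfected HepG2 cells at 24 h. Activity is fitted bidirectionally, DMSO serving as baseline.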

[16] = target: Cellular tumor antigen p53 (Homo sapiens) (UniProt P04637); assay: ATG_p53_CIS: Attagene CIS-FACTORIAL HepG2 Assay for human p53 Transcription Factor (AID 2282994); conditions: HepG2 p53 cis-element reporter, Attagene mRNA; actives raise or lower the signal
Cellular tumor antigen p53 (Homo sapiens), sequence (P04637 whole entry, looked up): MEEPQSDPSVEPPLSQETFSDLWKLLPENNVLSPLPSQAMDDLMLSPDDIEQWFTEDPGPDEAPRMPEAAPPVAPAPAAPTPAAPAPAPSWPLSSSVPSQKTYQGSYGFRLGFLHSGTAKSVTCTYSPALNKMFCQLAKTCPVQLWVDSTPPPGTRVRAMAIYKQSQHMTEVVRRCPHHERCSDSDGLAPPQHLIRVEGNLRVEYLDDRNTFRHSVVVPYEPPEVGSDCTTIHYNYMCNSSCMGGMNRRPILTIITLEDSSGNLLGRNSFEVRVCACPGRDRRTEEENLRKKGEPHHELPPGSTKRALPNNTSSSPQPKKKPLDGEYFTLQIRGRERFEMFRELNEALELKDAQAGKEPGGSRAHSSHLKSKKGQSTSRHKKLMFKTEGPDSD
How it was run: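 Transiently transfected HepG2 (multiple cis reporter transcription units); exposure 24 h; reporter RNA via RT-PCR, 6-FAM extension, 2 h HpaI digest at 37 C, CE detection; DMSO baseline.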

[17] = target: Nuclear receptor subfamily 1 group I member 2 (Homo sapiens) (UniProt O75469); assay: ATG_PXR_TRANS: Attagene TRANS-FACTORIAL HepG2 Assay for human Pregnane X Receptor (PXR) (AID 2283008; active = hit-call score of the fitted dose curve at least 0.9, where 1 is the maximum)
Nuclear receptor subfamily 1 group I member 2 (Homo sapiens), sequence (O75469 whole entry, looked up, the tested form may be a part): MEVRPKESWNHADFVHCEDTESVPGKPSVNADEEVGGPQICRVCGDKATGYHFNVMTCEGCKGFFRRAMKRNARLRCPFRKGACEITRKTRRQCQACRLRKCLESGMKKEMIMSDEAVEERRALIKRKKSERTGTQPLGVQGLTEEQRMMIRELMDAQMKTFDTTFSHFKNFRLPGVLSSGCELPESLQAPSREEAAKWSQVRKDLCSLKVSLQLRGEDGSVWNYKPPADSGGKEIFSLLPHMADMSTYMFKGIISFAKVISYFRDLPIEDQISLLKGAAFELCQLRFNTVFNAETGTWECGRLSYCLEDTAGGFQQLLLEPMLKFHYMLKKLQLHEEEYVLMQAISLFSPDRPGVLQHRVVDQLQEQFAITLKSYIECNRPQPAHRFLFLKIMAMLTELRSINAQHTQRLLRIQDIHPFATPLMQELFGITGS
How it was run: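 Transient HepG2 transfectants carrying multiplexed reporter transcription units; PXR activity read through a Gal4 chimera. 24 h exposure. RT-PCR/CE fluorescence; upward curve fit referenced to DMSO.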

[18] = ATG_XTT_Cytotoxicity: Cytotoxicity Assessment in the Attagene TRANS-FACTORIAL HepG2 Assay (AID 2283584; active = hit-call score of the fitted dose curve at least 0.9, where 1 is the maximum)
How it was run: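 HepG2 human liver cells, transiently transfected with multiple GAL4-UAS reporter units, were dosed and read at 24 h by XTT as cell number. Loss of signal was fitted relative to DMSO negative control baseline.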

[19] = ATG_M_32_CIS: Attagene CIS-FACTORIAL HepG2 Assay for M32 Transcription Factor (Internal Marker) (AID 2282949); conditions: HepG2 Attagene cis-factorial M32 reporter, mRNA; actives raise or lower the signal;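 note: background control marker of the multiplexed CIS panel rather than a real target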
How it was run: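 HepG2 transfectants (cis-regulated reporter transcription units) dosed 24 h. Reporter mRNA by RT-PCR plus CE, analysed as gain or loss relative to DMSO.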

[20] = ATG_TAL_CIS: Attagene CIS-FACTORIAL HepG2 Assay for human TAL Basal Promoter (AID 2282966); conditions: HepG2 Attagene cis-factorial TAL promoter reporter; actives raise or lower the signal;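 note: background control endpoint measuring basal TAL promoter reporter mRNA not a specific factor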
How it was run: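 Transiently transfected HepG2 (cis-regulated reporter units), 24 h treatment, mRNA read by fluorescent CE after RT-PCR; bidirectional fit, DMSO baseline.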

Measured: AC50

CCCOC(=O)c1ccccc1C(=O)OCCC
active: [17] 70.3 µM
not listed: [19] | [20]
inactive: all other assays above

O=C(CCl)c1ccccc1
active: [1] 8.31 µM | [11] 54.4 µM | [15] 8.04 µM | [16] 58.6 µM
not listed: [9]
inactive: all other assays above

CCC[N+](=O)[O-]
inactive: all assays above

CC(C)(O)C#N
not listed: [14] | [19] | [20]
inactive: all other assays above

O=[N+]([O-])c1ccc(Cl)cc1
not listed: [2] | [17]
inactive: all other assays above

CCN(CC)C(=S)S
active: [15] 27.8 µM | [17] 3.68 µM
not listed: [6] | [16] | [18]
inactive: all other assays above

CCOP(=O)(OCC)OCC
not listed: [2] | [14]
inactive: all other assays above

Cc1ccccc1CCl
not listed: [18]
inactive: all other assays above

CC(C)(c1cc(Cl)c(O)c(Cl)c1)c1cc(Cl)c(O)c(Cl)c1
active: [5] 56.5 µM | [10] 47.8 µM | [14] 9 µM | [16] 52.1 µM | [17] 1.87 µM
not listed: [20]
inactive: all other assays above

CC(C)C(=O)Cl
not listed: [6] | [17] | [19]
inactive: all other assays above

CC1OC(C)OC(C)O1 (stereo not given)
inactive: all assays above

C[C@]12CC[C@H](O)C[C@H]1CC[C@@H]1[C@@H]2C[C@@H](O)[C@]2(C)[C@@H](C3=CC(=O)OC3)CC[C@]12O
active: [1] 3.11 µM | [4] 5.31 µM | [5] 2.96 µM | [20] 60.9 µM | [8] 3.98 µM | [10] 5.88 µM | [11] 5.24 µM | [12] 2.61 µM
not listed: [3]
inactive: all other assays above

N#CCNCC#N
not listed: [15] | [17]
inactive: all other assays above

CNC(=N[N+](=O)[O-])NCC1CCOC1 (stereo not given)
not listed: [2] | [17]
inactive: all other assays above

Cc1ccc(C)c2ccccc12
active: [17] 51.3 µM
not listed: [14] | [16]
inactive: all other assays above
